Test in all cases: Euclidean distance of Cell Painting phenotypic profile (signed KS, 77 features) to DMSO centroid (dimensionless distance); 5 or 10 uM (library dependent); higher = stronger phenotypic change vs DMSO (phenoactivity)
Holding throughout (conditions): 48 h

One assay concerns 786-O. In outline: (§1)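 Harmony extracted 77 features from 20X confocal images (9 fields/well) of stained cells, scoring each as a signed Kolmogorov-Smirnov statistic against same-plate vehicle wells. The cells, five cancer lines and a healthy fibroblast line, had received library compounds for 48 h at 10 or 5 uM depending on library, with 0.1% DMSO final. Phenoactivity is the Euclidean distance from each plate-position-corrected, correlation-weighted, top-dose replicate-averaged profile to the median vehicle profile.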

Another assay relates to A549. In outline: as §1
Another assay has as its system DU145. In outline:
as §1

The next assay concerns FB. The essentials:
as §1

A further assay has as its system HEPG2. In outline:
as §1

The next assay has as its system OVCAR4. The essentials:
as §1

Where a name gives a salt, the structure may show the parent alone.

For `Cc1cc(/C=C/c2ccc3cc(N(C)C)ccc3[n+]2C)c(C)n1-c1ccccc1` [pyrvinium], the Euclidean distance worked out at 5.7 with 786-O; 4.29 in the assay with A549; 5.05 in the assay with DU145; 6.77 in the assay on FB; 3.9 in the assay on HEPG2; 5.35 with OVCAR4.
Regarding `CC(C)(C(=O)O)c1ccc(C(O)CCCN2CCC(C(O)(c3ccccc3)c3ccccc3)CC2)cc1` (configuration not stated) [Fexofenadine HCl], the Euclidean distance is 1.52 with 786-O; 0.838 with A549; 0.779 in the assay on DU145; 0.629 with FB; 0.305 in the assay with HEPG2; 1.91 with OVCAR4.
As for `COC(=O)[C@H](c1ccccc1Cl)N1CCc2sccc2C1` [Clopidogrel], the Euclidean distance was determined as 2.53 in the assay on 786-O; 2.3 with A549; 2.44 in the assay on DU145; 2.99 in the assay with FB; 1.3 in the assay with HEPG2; 2.4 in the assay with OVCAR4.
Take `C/C=C\c1ccc(OC)cc1` [cis-Anethole]: the Euclidean distance with 786-O is 0.571; in the assay on A549 it was 0.784; with DU145, 0.864; with FB, 0.765; with HEPG2 it was 0.671; in the assay on OVCAR4, 1.2.
`COc1ccc2[nH]c([S+]([O-])Cc3ncc(C)c(OC)c3C)nc2c1` (configuration not stated) [Omeprazole]: the Euclidean distance in the assay with 786-O stood at 3.37; in the assay on A549 it was 2.83; with DU145 it was 3.32; in the assay with FB, 3.97; with HEPG2, 4.04; with OVCAR4, 2.98.
In the case of `CCCCCOc1ccc(-c2cc(-c3ccc(C(=O)N[C@H]4C[C@@H](O)[C@@H](O)NC(=O)[C@@H]5[C@@H](O)[C@@H](C)CN5C(=O)[C@H]([C@H](O)CC(N)=O)NC(=O)[C@H]([C@H](O)[C@@H](O)c5ccc(O)c(OS(=O)(=O)O)c5)NC(=O)[C@@H]5C[C@@H](O)CN5C(=O)[C@H]([C@@H](C)O)NC4=O)cc3)no2)cc1` [Micafungin Sodium], the Euclidean distance with 786-O worked out at 1.25; with A549 it was 1.24; with DU145 it was 1.1; in the assay with FB, 1.25; in the assay with HEPG2, 1.15; in the assay on OVCAR4, 1.27.
For `Cl.NCCCC[C@H](N)C(=O)O` [L-Lysine hydrochloride], the Euclidean distance was determined as 0.954 in the assay on 786-O; 1.04 with A549; 0.836 in the assay with DU145; 0.872 with FB; 1.27 with HEPG2; 0.646 with OVCAR4.
Consider `Cc1c(-c2ccccc2)oc2c(C(=O)OCCN3CCCCC3)cccc2c1=O` [Flavoxate HCl], for which the Euclidean distance is 0.908 in the assay with 786-O; 2.27 in the assay with A549; 1.73 in the assay with DU145; 2.91 in the assay on FB; 0.927 in the assay on HEPG2; 1.61 with OVCAR4.
For the molecule `CCOc1cc2ncc(C#N)c(Nc3ccc(F)c(Cl)c3)c2cc1NC(=O)/C=C/CN(C)C` [Pelitinib (EKB-569)], the Euclidean distance with 786-O amounted to 2.29; in the assay on A549, 3.19; in the assay with DU145, 4.45; with FB, 4.45; in the assay on HEPG2, 2.63; in the assay with OVCAR4, 2.82.
Consider `C/C=C(/C)C(=O)O[C@H]1[C@H](OC(C)=O)[C@@]2(CO)C(CC1(C)C)C1=CCC3[C@@]4(C)CCC(O[C@@H]5O[C@H](C(=O)O)[C@@H](O[C@@H]6O[C@H](CO)[C@@H](O)[C@H](O)[C@H]6O)[C@H](O)[C@H]5O[C@@H]5O[C@H](CO)[C@@H](O)[C@H](O)[C@H]5O)[C@](C)(CO)C4CC[C@@]3(C)[C@]1(C)C[C@H]2O.C/C=C(\C)C(=O)O[C@H]1[C@H](OC(C)=O)[C@@]2(CO)C(CC1(C)C)C1=CCC3[C@@]4(C)CCC(O[C@@H]5O[C@H](C(=O)O)[C@@H](O[C@@H]6O[C@H](CO)[C@@H](O)[C@H](O)[C@H]6O)[C@H](O)[C@H]5O[C@@H]5O[C@H](CO)[C@@H](O)[C@H](O)[C@H]5O)[C@](C)(CO)C4CC[C@@]3(C)[C@]1(C)C[C@H]2O` (some centres not stated) [Escin], for which the Euclidean distance in the assay on 786-O was 1.14; in the assay on A549, 0.784; with DU145, 0.972; with FB, 1.18; in the assay on HEPG2 it was 0.678; in the assay on OVCAR4, 1.24.
As to `Cc1cccc(Nc2cc(Cl)nc(SCC(=O)O)n2)c1C`, the Euclidean distance came to 1.08 in the assay on 786-O; 0.839 with A549; 0.785 with DU145; 0.914 in the assay with FB; 0.873 in the assay with HEPG2; 0.647 in the assay on OVCAR4.
Turning to `OCc1ccccc1O[C@@H]1O[C@H](CO)[C@@H](O)[C@H](O)[C@H]1O` [Salicin], the Euclidean distance in the assay on 786-O amounted to 1.17; in the assay with A549 it was 0.655; with DU145 it was 0.503; in the assay with FB, 0.638; with HEPG2, 0.419; in the assay with OVCAR4 it was 1.21.
With `N#Cc1c(O)c2c(-c3ccc(-c4ccccc4O)cc3)csc2[nH]c1=O`, the Euclidean distance in the assay with 786-O amounted to 1.12; with A549 it was 1.26; in the assay with DU145, 0.976; in the assay on FB it was 0.818; in the assay on HEPG2, 0.746; with OVCAR4 it was 1.78.
Take `Nc1nnc(-c2cccc(Cl)c2Cl)c(N)n1` [Lamotrigine]: the Euclidean distance in the assay with 786-O was 0.851; with A549, 1.05; in the assay on DU145 it was 0.825; with FB, 1.12; in the assay on HEPG2, 0.712; with OVCAR4, 1.42.
Regarding `C=CC(=O)Nc1cc(Nc2nccc(-c3cn(C)c4ccccc34)n2)c(OC)cc1N(C)CCN(C)C` [Osimertinib (AZD9291)], the Euclidean distance is 4.93 with 786-O; 4.24 in the assay on A549; 4.29 in the assay with DU145; 5.35 with FB; 5.16 with HEPG2; 4.21 with OVCAR4.
As for `COc1cc2ncnc(Nc3ccc(F)c(Cl)c3)c2cc1NC(=O)/C=C/CN1CCCCC1`, the Euclidean distance was 3.46 in the assay with 786-O; 4.69 with A549; 2.82 in the assay on DU145; 2.17 with FB; 1.47 in the assay with HEPG2; 2.05 in the assay on OVCAR4.
For `Cc1c(C(=O)Nc2ccc(N3C[C@@H](C)O[C@@H](C)C3)nc2)cccc1-c1ccc(OC(F)(F)F)cc1` [LDE225 (NVP-LDE225.Erismodegib)], the Euclidean distance with 786-O worked out at 0.757; in the assay on A549, 1.2; in the assay with DU145, 0.747; in the assay with FB, 0.782; in the assay on HEPG2, 1.4; in the assay with OVCAR4, 1.38.
Consider `CNC[C@H](O)c1ccc(O)c(O)c1` [Epinephrine bitartrate], for which the Euclidean distance was 0.553 in the assay on 786-O; 0.655 in the assay with A549; 0.818 in the assay on DU145; 0.827 in the assay on FB; 0.637 in the assay on HEPG2; 0.577 in the assay with OVCAR4.
Turning to `O=c1cc(CO)occ1O` [Kojic acid], the Euclidean distance in the assay on 786-O was determined as 1.24; in the assay with A549 it was 0.713; in the assay on DU145, 0.837; in the assay with FB, 0.833; in the assay with HEPG2 it was 0.625; with OVCAR4, 1.14.
Consider `CN(C)CCOc1ccc(/C(=C(/CCCl)c2ccccc2)c2ccccc2)cc1` [Toremifene Citrate], for which the Euclidean distance with 786-O amounted to 1.72; in the assay with A549, 1.56; with DU145, 1.81; with FB, 1.97; in the assay on HEPG2 it was 2.79; with OVCAR4, 2.17.
Consider `CO/N=C(\C(=O)N[C@@H]1C(=O)N2C(C(=O)[O-])=C(C[N+]3(C)CCCC3)CS[C@H]12)c1csc(N)n1` [Cefepime Dihydrochloride Monohydrate], for which the Euclidean distance in the assay with 786-O came out at 1.34; with A549, 0.501; in the assay on DU145, 0.945; with FB it was 1.1; in the assay on HEPG2, 0.514; in the assay on OVCAR4 it was 0.878.
In the case of `CCOC(=O)[C@H](CCc1ccccc1)N[C@@H](C)C(=O)N1Cc2cc(OC)c(OC)cc2C[C@H]1C(=O)O` [Moexipril HCl], the Euclidean distance turned out to be 1.48 with 786-O; 1.49 in the assay on A549; 1.02 in the assay on DU145; 0.74 with FB; 2.35 in the assay on HEPG2; 1.78 in the assay with OVCAR4.

The record behind these values is the supplement of paper PMC10127200.
